According to ChEMBL document CHEMBL1961873, “Compounds: GSK PKIS; Assays: Nanosyn kinase panel” (2012):

Tests used:
[1] = molecular target: Death-associated protein kinase 1 (Homo sapiens) (UniProt P53355); conditions: at 1 µM;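 further: each value is a mean inhibition figure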
[2] = molecular target: T1, Serine/threonine-protein kinase DCLK2 (Homo sapiens) (UniProt Q8N568); conditions: at 0.1 µM
T1 sequence (whole entry): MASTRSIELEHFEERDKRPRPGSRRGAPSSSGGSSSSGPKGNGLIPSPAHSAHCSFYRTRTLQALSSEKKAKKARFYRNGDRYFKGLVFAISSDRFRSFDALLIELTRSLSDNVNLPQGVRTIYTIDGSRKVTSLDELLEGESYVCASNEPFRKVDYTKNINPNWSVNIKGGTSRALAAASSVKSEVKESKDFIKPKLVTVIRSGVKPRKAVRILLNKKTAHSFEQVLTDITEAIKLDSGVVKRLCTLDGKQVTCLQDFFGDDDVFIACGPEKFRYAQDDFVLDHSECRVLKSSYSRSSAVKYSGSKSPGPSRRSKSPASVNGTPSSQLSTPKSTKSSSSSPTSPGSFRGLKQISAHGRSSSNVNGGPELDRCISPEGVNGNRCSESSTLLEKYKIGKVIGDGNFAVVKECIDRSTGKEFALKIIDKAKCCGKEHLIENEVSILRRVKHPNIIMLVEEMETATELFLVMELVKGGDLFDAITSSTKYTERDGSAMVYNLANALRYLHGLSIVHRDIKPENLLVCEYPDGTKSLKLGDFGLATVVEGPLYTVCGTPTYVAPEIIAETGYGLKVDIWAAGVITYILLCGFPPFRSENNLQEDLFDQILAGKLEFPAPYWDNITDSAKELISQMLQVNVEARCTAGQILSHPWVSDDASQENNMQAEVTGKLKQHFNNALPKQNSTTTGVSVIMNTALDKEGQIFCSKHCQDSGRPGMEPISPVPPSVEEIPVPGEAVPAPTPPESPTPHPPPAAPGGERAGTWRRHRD

[3] = molecular target: T1, Serine/threonine-protein kinase DCLK2 (Homo sapiens); conditions: at 1 µM
[4] = molecular target: MAP kinase-activated protein kinase 2 (Homo sapiens) (UniProt P49137); conditions: at 0.1 µM
Sequence of MAP kinase-activated protein kinase 2 (Homo sapiens) (P49137 whole entry, looked up): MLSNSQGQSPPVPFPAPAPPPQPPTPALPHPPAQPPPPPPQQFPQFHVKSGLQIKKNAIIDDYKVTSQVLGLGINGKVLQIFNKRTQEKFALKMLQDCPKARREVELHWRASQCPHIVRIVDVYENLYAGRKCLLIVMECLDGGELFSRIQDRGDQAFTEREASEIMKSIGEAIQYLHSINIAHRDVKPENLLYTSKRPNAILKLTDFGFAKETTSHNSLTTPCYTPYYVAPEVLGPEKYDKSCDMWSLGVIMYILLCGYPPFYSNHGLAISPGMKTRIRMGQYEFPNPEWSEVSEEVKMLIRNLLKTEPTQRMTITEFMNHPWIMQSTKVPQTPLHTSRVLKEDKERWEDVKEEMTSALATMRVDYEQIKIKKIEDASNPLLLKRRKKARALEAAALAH

[5] = molecular target: MAP kinase-activated protein kinase 2 (Homo sapiens) (UniProt P49137); conditions: at 1 µM
[6] = molecular target: MAP kinase-activated protein kinase 3 (Homo sapiens) (UniProt Q16644); conditions: at 0.1 µM
Sequence of MAP kinase-activated protein kinase 3 (Homo sapiens) (Q16644 whole entry, looked up): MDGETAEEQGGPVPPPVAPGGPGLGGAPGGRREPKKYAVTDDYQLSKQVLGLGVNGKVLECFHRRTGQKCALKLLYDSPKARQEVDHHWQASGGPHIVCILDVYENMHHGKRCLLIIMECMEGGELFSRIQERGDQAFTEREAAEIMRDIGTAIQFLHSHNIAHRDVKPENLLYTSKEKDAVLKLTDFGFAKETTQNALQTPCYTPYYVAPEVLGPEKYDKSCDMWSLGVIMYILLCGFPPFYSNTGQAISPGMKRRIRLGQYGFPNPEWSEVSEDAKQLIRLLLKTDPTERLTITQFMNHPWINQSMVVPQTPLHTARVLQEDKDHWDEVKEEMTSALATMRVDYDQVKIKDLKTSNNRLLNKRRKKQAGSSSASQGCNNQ

[7] = molecular target: MAP kinase-activated protein kinase 3 (Homo sapiens) (UniProt Q16644); conditions: at 1 µM
[8] = molecular target: Serine/threonine-protein kinase MARK1 (Homo sapiens) (UniProt Q9P0L2); conditions: at 0.1 µM
Sequence of Serine/threonine-protein kinase MARK1 (Homo sapiens) (Q9P0L2 whole entry, looked up): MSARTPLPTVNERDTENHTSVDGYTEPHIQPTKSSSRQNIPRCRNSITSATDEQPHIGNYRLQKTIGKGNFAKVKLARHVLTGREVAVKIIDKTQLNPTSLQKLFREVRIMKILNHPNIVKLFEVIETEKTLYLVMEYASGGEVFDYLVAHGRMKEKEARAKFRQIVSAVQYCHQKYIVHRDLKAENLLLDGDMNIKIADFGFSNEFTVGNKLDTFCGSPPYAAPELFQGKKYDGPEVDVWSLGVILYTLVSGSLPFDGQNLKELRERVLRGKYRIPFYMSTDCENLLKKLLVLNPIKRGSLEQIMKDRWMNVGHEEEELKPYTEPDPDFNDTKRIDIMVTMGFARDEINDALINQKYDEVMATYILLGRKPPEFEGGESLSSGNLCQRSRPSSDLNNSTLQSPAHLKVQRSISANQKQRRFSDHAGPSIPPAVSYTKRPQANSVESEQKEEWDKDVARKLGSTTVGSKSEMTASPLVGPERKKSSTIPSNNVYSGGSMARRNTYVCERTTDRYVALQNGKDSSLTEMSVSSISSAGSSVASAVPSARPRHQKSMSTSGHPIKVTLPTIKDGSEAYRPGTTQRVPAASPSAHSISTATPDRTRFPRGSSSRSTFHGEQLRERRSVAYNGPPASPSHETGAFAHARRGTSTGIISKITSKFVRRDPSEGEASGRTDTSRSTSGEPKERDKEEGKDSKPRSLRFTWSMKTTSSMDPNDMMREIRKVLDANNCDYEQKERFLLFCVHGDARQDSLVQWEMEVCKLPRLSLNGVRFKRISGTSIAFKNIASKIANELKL

[9] = molecular target: Serine/threonine-protein kinase MARK1 (Homo sapiens) (UniProt Q9P0L2); conditions: at 1 µM
[10] = molecular target: MAP/microtubule affinity-regulating kinase 3 (Homo sapiens) (UniProt P27448); conditions: at 0.1 µM;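 further: mean percent inhibition of MARK3 kinase activity, measured within the GSK PKIS screening panel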
Sequence of MAP/microtubule affinity-regulating kinase 3 (Homo sapiens) (P27448 whole entry, looked up): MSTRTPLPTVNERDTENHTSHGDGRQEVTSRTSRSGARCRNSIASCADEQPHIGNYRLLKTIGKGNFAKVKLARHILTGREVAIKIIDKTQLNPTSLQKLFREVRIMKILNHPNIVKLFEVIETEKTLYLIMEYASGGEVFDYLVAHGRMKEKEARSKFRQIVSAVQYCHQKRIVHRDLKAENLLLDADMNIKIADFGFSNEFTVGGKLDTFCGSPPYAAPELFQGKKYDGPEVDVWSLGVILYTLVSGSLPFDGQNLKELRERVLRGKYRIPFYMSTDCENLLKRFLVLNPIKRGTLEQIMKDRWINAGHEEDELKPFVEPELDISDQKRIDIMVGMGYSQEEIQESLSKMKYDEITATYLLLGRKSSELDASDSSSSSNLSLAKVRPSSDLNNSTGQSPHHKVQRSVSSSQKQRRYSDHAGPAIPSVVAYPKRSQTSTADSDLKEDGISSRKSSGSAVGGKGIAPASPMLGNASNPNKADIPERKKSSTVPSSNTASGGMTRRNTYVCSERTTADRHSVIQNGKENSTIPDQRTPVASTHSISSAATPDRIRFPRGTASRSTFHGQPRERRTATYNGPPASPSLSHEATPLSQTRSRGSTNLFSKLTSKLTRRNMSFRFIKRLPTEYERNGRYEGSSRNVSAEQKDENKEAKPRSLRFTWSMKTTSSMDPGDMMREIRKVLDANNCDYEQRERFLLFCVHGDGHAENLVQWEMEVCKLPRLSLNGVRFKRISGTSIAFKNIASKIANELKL

Sequence of Death-associated protein kinase 1 (Homo sapiens) (P53355 whole entry, looked up): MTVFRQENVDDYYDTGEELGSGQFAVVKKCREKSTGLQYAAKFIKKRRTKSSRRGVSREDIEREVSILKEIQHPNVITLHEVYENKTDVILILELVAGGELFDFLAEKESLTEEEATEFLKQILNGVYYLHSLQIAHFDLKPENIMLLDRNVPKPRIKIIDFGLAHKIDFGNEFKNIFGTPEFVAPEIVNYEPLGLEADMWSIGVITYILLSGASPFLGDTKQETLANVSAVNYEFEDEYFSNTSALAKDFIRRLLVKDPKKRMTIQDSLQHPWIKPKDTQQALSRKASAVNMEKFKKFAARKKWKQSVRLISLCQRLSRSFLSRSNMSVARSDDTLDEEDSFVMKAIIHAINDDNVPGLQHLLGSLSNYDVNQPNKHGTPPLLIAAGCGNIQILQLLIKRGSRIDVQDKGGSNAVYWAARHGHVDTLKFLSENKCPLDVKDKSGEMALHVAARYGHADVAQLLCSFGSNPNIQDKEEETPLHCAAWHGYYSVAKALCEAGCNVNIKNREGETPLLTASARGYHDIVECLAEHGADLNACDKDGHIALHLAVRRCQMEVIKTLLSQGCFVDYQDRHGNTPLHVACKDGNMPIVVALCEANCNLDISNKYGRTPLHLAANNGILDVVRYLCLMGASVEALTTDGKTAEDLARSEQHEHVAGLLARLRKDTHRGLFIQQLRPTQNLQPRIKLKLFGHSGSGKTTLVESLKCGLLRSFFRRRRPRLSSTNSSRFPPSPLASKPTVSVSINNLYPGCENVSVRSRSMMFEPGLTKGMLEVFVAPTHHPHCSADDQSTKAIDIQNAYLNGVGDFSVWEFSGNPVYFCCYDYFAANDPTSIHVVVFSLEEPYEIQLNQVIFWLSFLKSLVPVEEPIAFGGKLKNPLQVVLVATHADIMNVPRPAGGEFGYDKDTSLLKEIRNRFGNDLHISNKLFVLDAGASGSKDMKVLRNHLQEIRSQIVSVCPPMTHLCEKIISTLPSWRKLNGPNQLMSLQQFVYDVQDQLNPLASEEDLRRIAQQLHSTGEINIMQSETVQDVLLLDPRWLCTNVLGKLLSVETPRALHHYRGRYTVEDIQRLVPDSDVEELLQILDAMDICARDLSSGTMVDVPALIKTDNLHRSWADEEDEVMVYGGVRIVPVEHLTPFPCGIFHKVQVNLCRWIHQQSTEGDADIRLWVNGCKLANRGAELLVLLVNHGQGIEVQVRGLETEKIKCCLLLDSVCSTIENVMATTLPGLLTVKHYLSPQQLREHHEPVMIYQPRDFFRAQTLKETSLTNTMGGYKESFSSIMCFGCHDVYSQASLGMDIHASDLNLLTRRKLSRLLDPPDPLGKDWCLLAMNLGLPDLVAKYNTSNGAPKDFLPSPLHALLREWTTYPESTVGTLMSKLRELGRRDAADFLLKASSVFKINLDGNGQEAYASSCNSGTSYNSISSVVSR

SMILES	inhibition [1]	inhibition [2]	inhibition [3]	inhibition [4]	inhibition [5]	inhibition [6]	inhibition [7]	inhibition [8]	inhibition [9]	inhibition [10]
NS(=O)(=O)c1ccc(N/N=C2\C(=O)Nc3ccc(Cl)cc32)cc1	-3.71%	0.73%	1%	-0.88%	-0.73%	-2.03%	-2.76%	3.26%	11.4%	4.4%
COc1cc(/C=N/Nc2ncnc3c2cnn3C(C)C)ccc1O	0.9%	2.33%	1.29%	0.78%	0.4%	0.97%	0.08%	2.39%	4.77%	0.28%
CS(=O)(=O)CCNCc1nc(-c2ccc3ncnc(Nc4ccc(OCc5cccc(C(F)(F)F)c5)cc4)c3c2)cs1	2.59%	-1.01%	0.18%	0.97%	1.7%	2.23%	2.67%	1%	1.98%	0.8%
Nc1ccc(C#Cc2cncnc2Nc2ccc(OCc3cccc(F)c3)c(Cl)c2)cc1	1.54%	-0.36%	-0.03%	2.17%	0.48%	4.18%	4.4%	2.19%	3.58%	2.93%
O=S(=O)(CCOCc1ccc(-c2ccc3ncnc(Nc4ccc(OCc5cccc(F)c5)c(Cl)c4)c3c2)o1)c1ccccc1	0.71%	-0.21%	1.2%	0.69%	0.79%	-0.36%	2.16%	-0.2%	2.87%	0.76%
COc1cccc(-n2ncc3c(N/N=C/c4ccc(C)cc4)ncnc32)c1	-4.37%	0.26%	2.82%	-0.94%	0.98%	-0.57%	-0.87%	3.16%	6.21%	2.69%
NC(=O)c1cccc(Nc2nccc(Nc3cccc(F)c3)n2)c1	-2.63%	-0.56%	0.44%	0.22%	0.05%	1.51%	1.85%	0.81%	2.94%	1.98%
CC(C)c1ccc(Nc2nccc(-c3cnn4ncccc34)n2)cc1	-2.33%	0.5%	-1.7%	0.86%	0.39%	3.55%	6.14%	0.51%	4.24%	2.56%
Cc1cc(-c2ccccn2)cc(C)c1/C=C/c1cncc(-c2nn[nH]n2)c1	4.15%	-0.19%	1.55%	2.23%	2.74%	4.19%	6.94%	1.24%	4.82%	2.15%
Nc1nccc(-c2c(-c3ccc(F)cc3)nn3cc(C(F)(F)F)ccc23)n1	1.3%	-1.79%	-1.22%	-0.92%	-1.14%	5.47%	19.9%	-0.24%	-0.05%	-0.09%
Cc1cc(Cl)cc2c1NC(=O)C2=NNc1ccc(S(N)(=O)=O)cc1	3.49%	1.05%	6.07%	1.56%	1.44%	0.78%	2.25%	2.46%	4.87%	3.64%
[O-][S+]1CCN(Cc2ccc(-c3ccc4ncnc(Nc5ccc(OCc6ccccc6)c(Cl)c5)c4c3)o2)CC1	0.97%	0.43%	1.8%	1%	0.44%	6.01%	8.71%	1.37%	2.21%	-0.92%
CCOc1nccc2c1nc(-c1nonc1N)n2CC	3.18%	0.43%	1.18%	2.38%	2.83%	3.14%	2.96%	2.58%	9.64%	1.53%
N#Cc1c(NC(=O)c2ccccc2F)sc2c1CCCC2	-2.35%	-1.75%	0.7%	-1.29%	-0.76%	-0.73%	-1.26%	1.09%	2.84%	-2.32%
Cc1nc(-c2ccccc2)n2nc(NCCCN3CCOCC3)ncc12	1.62%	-0.46%	1.45%	1.25%	2.01%	1.51%	1.12%	0.92%	3%	0.93%
CC(C)c1ccc2c(c1)NC(=O)/C2=N/Nc1ccc(S(N)(=O)=O)cc1	-1.66%	-1.85%	-0.66%	-1.01%	-0.9%	-0.68%	-1.45%	-0.84%	0.9%	-3.67%
Cc1ccc(O)cc1Nc1ccnc2ccc(S(C)(=O)=O)cc12	13.2%	2.11%	1.09%	4.78%	5.17%	14.2%	24.2%	4.73%	7.33%	2.7%
Cc1cc(O)cc(C)c1/C=C/c1cncc(C(=O)N(C)C)c1	5.28%	3.47%	0.19%	0.52%	0.82%	0.87%	1.23%	1.15%	1.29%	2.67%
O=C1Nc2ccc(-c3cccnc3)cc2C1=Cc1cc(Br)c(O)c(Br)c1	-6.21%	1.65%	0.92%	1.36%	1.49%	2.4%	2.92%	4.31%	9.1%	4.31%
CCS(=O)(=O)c1ccc(OC)c(Nc2ncc(-c3cccc(OC)c3)o2)c1	4.19%	0.56%	-0.14%	0.86%	0.67%	1.43%	3.53%	1.2%	2.37%	3.96%

SMILES	inhibition [1]	inhibition [2]	inhibition [3]	inhibition [4]	inhibition [5]	inhibition [6]	inhibition [7]	inhibition [8]	inhibition [9]	inhibition [10]
CCn1c(-c2nonc2N)nc2c(C#CC(C)(C)O)nc(OCCNC)cc21	-0.74%	-0.8%	-0.85%	1.85%	2.88%	2.43%	3.56%	1.55%	10.3%	0.62%
CN(c1ccc(NC(=O)Nc2ccc(OC(F)(F)F)cc2)cc1)c1ccnc(Nc2cccc(S(N)(=O)=O)c2)n1	2.02%	-2.05%	0.7%	0.67%	-0.37%	2.5%	7.62%	0.28%	2.36%	1.62%
CS(=O)(=O)Nc1cccc(-c2ccc3c(NC(=O)C4CC4)n[nH]c3c2)c1	3.29%	2.43%	1.35%	0.07%	0.38%	-0.07%	0.93%	0.98%	3.49%	1.49%
CCn1c(-c2nonc2N)nc2ccc(F)cc21	10.7%	0.68%	0.5%	2.81%	3.62%	4.6%	5.57%	14.8%	6.7%	2.41%
Oc1cccc(-c2nc(-c3ccccc3)[nH]c2-c2ccncc2)c1	6.12%	2.33%	0.39%	1.62%	1.79%	11.7%	25.4%	1.58%	4.27%	3.78%
O=C1Nc2ccccc2/C1=C/Nc1ccc2[nH]c(=O)[nH]c2c1	2.63%	0.75%	-0.33%	2.44%	2.97%	6.76%	8.08%	6.25%	32.5%	2.47%
C[C@@H](Oc1cc(-n2cnc3ccc(OC[C@@H](O)CO)cc32)sc1C(N)=O)c1ccccc1Cl	-5.26%	0.92%	-6.84%	-0.75%	-0.94%	-0.21%	-0.73%	0.87%	5.71%	0.4%
COc1cc2ncnc(Nc3ccc(C)c(O)c3)c2cc1OC	6.25%	2.8%	0.34%	3.52%	3.42%	5.93%	7.13%	4.14%	7.86%	4.06%
NS(=O)(=O)c1cccc(Nc2cc(-c3ccc(F)cc3)n[nH]2)c1	11.9%	0.71%	-0.18%	4.39%	4.71%	9.87%	9.68%	3.98%	17.5%	5.25%
Cc1ccc(Nc2ccnc(Nc3cccc(C(N)=O)c3)n2)cc1O	0.43%	-4.04%	0.3%	1.02%	0.74%	3.05%	7.65%	2.3%	6.45%	4.15%
Nc1nccc(-c2c(-c3ccc(F)cc3)ncn2CCCN2CCOCC2)n1	5.9%	2.38%	-0.25%	2.78%	2.33%	9.94%	23.5%	3.81%	6.99%	2.18%
COc1cc2ncnc(Nc3ccc4c(cnn4Cc4ccccc4)c3)c2cc1OC	8.23%	-1.15%	0.67%	2.78%	4.35%	6.95%	9.14%	1.12%	3.17%	0.1%
N#Cc1cccc(Nc2nccc(-c3cnn4ncccc34)n2)c1	3.93%	2.04%	0.56%	2.34%	1.6%	2.17%	5%	6.5%	15.2%	2.34%
NS(=O)(=O)c1ccc(Nc2cc(-c3cccc(O)c3)n[nH]2)cc1	8.63%	0.84%	0.2%	1.88%	2.79%	4.03%	4.03%	5.12%	11.5%	5.96%
COC(=O)c1ccc2c(c1)C(=Cc1cc(Br)c(O)c(Br)c1)C(=O)N2	-8.17%	1.31%	0.79%	4.54%	7.08%	8.04%	10.5%	1.62%	5.65%	-2.9%
Cc1ccc2c(-c3ccnc(Nc4cccc(C(F)(F)F)c4)n3)c(-c3ccccc3)nn2n1	-5.56%	0.64%	2.53%	-1.16%	-0.78%	15.6%	27.2%	1.58%	4.76%	-0.41%
COc1cccc(-n2ncc3c(N/N=C/c4ccc(S(C)(=O)=O)cc4)ncnc32)c1	-2.35%	-3.49%	-3.25%	-0.57%	-0.87%	-0.21%	-1.31%	0.85%	4.83%	0.34%
NS(=O)(=O)c1ccc(NC=C2C(=O)Nc3ccc4ncsc4c32)cc1	24.9%	0.84%	7.25%	2.28%	4.38%	5.09%	5.58%	30.8%	67.3%	17.8%
CN1CCN(C(=O)c2ccc(NC(=O)Nc3ccc(N(C)c4ccnc(Nc5ccc(CS(C)(=O)=O)cc5)n4)cc3)cc2)CC1	2.64%	-0.43%	0.81%	0.81%	1.86%	2.24%	3.23%	1.73%	15.2%	2.96%
COc1cccc(-n2nc(C)c3c(N/N=C(\C)c4ccncc4)ncnc32)c1	-0.72%	-1%	0.33%	0.1%	0.45%	0.03%	0.31%	0.08%	1.32%	-0.48%
